Measured values published in PubChem BioAssay (NCI).
About 83,000 compounds went through this panel and 20% of them were active in at least one assay; those are over-represented in the sample as a whole.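 The endpoint reported here, percent growth, reads 100 for growth as untreated, 0 for no net growth and -100 for all cells dead.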 Active and inactive are the calls of the source. The calls were made as follows: active = growth percent below 10; inactive = the rest.

Key:
Experiment in all cases: NCI-60 one-dose screen, 48 h (100 = growth as untreated, 0 = no growth, -100 = all killed)
Conditions in all cases: 10 µM unless noted
SK-MEL-2 melanoma = system: SK-MEL-2 melanoma
EKVX NSCLC = system: EKVX NSCLC
SN12C renal = system: SN12C renal
UO-31 renal = system: UO-31 renal
TK-10 renal = system: TK-10 renal
ACHN renal = system: ACHN renal
CAKI-1 renal = system: CAKI-1 renal
A498 renal = system: A498 renal
CCRF-CEM leukemia = system: CCRF-CEM leukemia
MOLT-4 leukemia = system: MOLT-4 leukemia

Measured: growth

Cn1cc(-c2csc(-c3cn(CCCN4CCOCC4)c4ccccc34)n2)c2cccnc21
inactive: SK-MEL-2 melanoma 91.8% | EKVX NSCLC 86.7% | SN12C renal 87.2% | UO-31 renal 71% | TK-10 renal 86.9% | ACHN renal 93.7% | CAKI-1 renal 92% | A498 renal 55.2% | CCRF-CEM leukemia 62% | MOLT-4 leukemia 59.7%

CCCn1cnc2c(c1=N)C(c1ccc(F)cc1)c1sc3c(F)cccc3c1O2 (stereo not given)
inactive: SK-MEL-2 melanoma 45.8% | EKVX NSCLC 76.5% | SN12C renal 58.6% | UO-31 renal 53.9% | TK-10 renal 80.3% | ACHN renal 56.8% | CAKI-1 renal 30.6% | A498 renal 51.1% | CCRF-CEM leukemia 20.4% | MOLT-4 leukemia 43.8%

COc1ccc(Cn2cc(C(=O)N=Nc3c(O)[nH]c4c(C)cccc34)nn2)cc1
inactive: SK-MEL-2 melanoma 91.9% | EKVX NSCLC 107% | SN12C renal 62.1% | UO-31 renal 14.9% | TK-10 renal 56.1% | ACHN renal 38.2% | CAKI-1 renal 77.1% | A498 renal 101% | CCRF-CEM leukemia 82.8% | MOLT-4 leukemia 83.5%

CSC(SC)=C(C#N)c1nc2ccccc2s1
inactive: SK-MEL-2 melanoma 40% | EKVX NSCLC 74.2% | SN12C renal 34.9% | UO-31 renal 51.8% | TK-10 renal 112% | ACHN renal 62.4% | CAKI-1 renal 55.8% | A498 renal 49.9% | CCRF-CEM leukemia 24.7% | MOLT-4 leukemia 63.6%

CCN(CC)CCN1C(=O)c2cccc3c(/C=C/CN4C(=O)c5cccc6cccc(c56)C4=O)ccc(c23)C1=O
inactive: SK-MEL-2 melanoma 108% | EKVX NSCLC 106% | SN12C renal 96.1% | UO-31 renal 82% | TK-10 renal 129% | ACHN renal 96.8% | CAKI-1 renal 89% | A498 renal 77.7% | CCRF-CEM leukemia 25.4% | MOLT-4 leukemia 62.8%

S=c1nc2oc(-c3ccccc3)c(-c3ccccc3)c2c(/N=C\c2ccco2)[nH]1
inactive: SK-MEL-2 melanoma 92.1% | EKVX NSCLC 95.7% | SN12C renal 99.1% | UO-31 renal 81.2% | TK-10 renal 99.6% | ACHN renal 93.8% | CAKI-1 renal 92.3% | A498 renal 101% | CCRF-CEM leukemia 108% | MOLT-4 leukemia 84%

CN(Cc1cnc2nc(N)nc(N)c2n1)c1ccc(C(=O)NC(CCC(=O)O)C(=O)O)cc1Br (stereo not given)
inactive: SK-MEL-2 melanoma 67.4% | EKVX NSCLC 67.6% | SN12C renal 26% | UO-31 renal 38.8% | TK-10 renal 50.4% | ACHN renal 15.8% | CAKI-1 renal 19% | A498 renal 76.4% | CCRF-CEM leukemia 37.9% | MOLT-4 leukemia 30.5%

C=CN(C(=O)N1CCN(c2cc3c(cc2F)c(=O)c(C(=O)O)cn3C2CC2)CC1)c1nc(-c2ccc(OC)cc2)cs1
inactive: SK-MEL-2 melanoma 18.4% | EKVX NSCLC 23.7% | SN12C renal 11.3% | UO-31 renal 15.5% | TK-10 renal 42.8% | ACHN renal 23.6% | CAKI-1 renal 17.3% | MOLT-4 leukemia 18%
active: A498 renal 8.44% | CCRF-CEM leukemia 8.17%

N#Cc1cncc(-c2ccc3ncnc(Nc4cccc(Cl)c4)c3c2)c1
inactive: SK-MEL-2 melanoma 90.5% | EKVX NSCLC 40.7% | SN12C renal 82.9% | UO-31 renal 71% | TK-10 renal 43.9% | ACHN renal 58.6% | CAKI-1 renal 66.1% | A498 renal 33.4% | CCRF-CEM leukemia 101% | MOLT-4 leukemia 87.5%

COc1ccc(C(=O)/C=C/c2ccc(Cl)cc2)cc1S(=O)(=O)Nc1c(N)nc(SC)[nH]c1=O
inactive: SK-MEL-2 melanoma 95.8% | EKVX NSCLC 85.2% | SN12C renal 16.8% | UO-31 renal 51.6% | TK-10 renal 79.6% | ACHN renal 82.1% | CAKI-1 renal 68.5% | A498 renal 80.9% | MOLT-4 leukemia 59.8%
active: CCRF-CEM leukemia 9.03%

CCOC(=O)c1cnc2c(N=Nc3ccc(OC)cc3)c(N)nn2c1N
inactive: SK-MEL-2 melanoma 102% | EKVX NSCLC 103% | SN12C renal 95.2% | UO-31 renal 94.2% | TK-10 renal 104% | ACHN renal 109% | CAKI-1 renal 96.6% | A498 renal 92.5% | CCRF-CEM leukemia 103% | MOLT-4 leukemia 88%

O=C(CN1CCN(c2cc3c(cc2F)c(=O)c(C(=O)O)cn3C2CC2)CC1)N/N=C/c1ccco1
inactive: SK-MEL-2 melanoma 105% | EKVX NSCLC 97.8% | SN12C renal 108% | UO-31 renal 88.3% | TK-10 renal 101% | ACHN renal 98.1% | CAKI-1 renal 99.7% | A498 renal 91.7% | CCRF-CEM leukemia 107% | MOLT-4 leukemia 93.9%

Cc1nn(-c2ccccc2)c(N)c1N=C1NC(=O)/C(=C/c2ccc(Br)cc2)S1
inactive: SK-MEL-2 melanoma 104% | EKVX NSCLC 87.7% | SN12C renal 73.8% | UO-31 renal 72.1% | TK-10 renal 106% | ACHN renal 88.5% | CAKI-1 renal 68% | A498 renal 67% | CCRF-CEM leukemia 72.1% | MOLT-4 leukemia 80.8%

O=C(/C=C(O)/C=C/c1cccc2[nH]ccc12)/C=C/c1cccc2[nH]ccc12
inactive: SK-MEL-2 melanoma 85.9% | EKVX NSCLC 97.8% | SN12C renal 82.5% | UO-31 renal 52% | TK-10 renal 83.9% | ACHN renal 84.4% | CAKI-1 renal 74.6% | A498 renal 112% | CCRF-CEM leukemia 65.4% | MOLT-4 leukemia 59.2%

C=C(C)[C@@H]1CC[C@]2(C)[C@H](CC=C3[C@@H]4CC(C)(C)CC[C@]4(CO)CC[C@]32C)[C@@]1(C)CCCN
active: SK-MEL-2 melanoma -35.7% | SN12C renal -59.7% | TK-10 renal -45.8% | ACHN renal -40.8% | CCRF-CEM leukemia -18.4% | MOLT-4 leukemia -35.9%
inactive: EKVX NSCLC 97.4% | UO-31 renal 47.7% | CAKI-1 renal 40.3% | A498 renal 80.5%

Cc1c(CN)cc(-c2ccc(Cl)cc2)n1-c1ccccc1
inactive: SK-MEL-2 melanoma 90.2% | EKVX NSCLC 82.6% | SN12C renal 87.6% | UO-31 renal 59.2% | TK-10 renal 66.3% | ACHN renal 74.7% | CAKI-1 renal 40.7% | CCRF-CEM leukemia 81.7% | MOLT-4 leukemia 82.3%
active: A498 renal -7.73%

CCOC(=O)c1nn(CC(O)c2ccccc2)c(NC(=O)Nc2cccc(F)c2)c1C (stereo not given)
inactive: SK-MEL-2 melanoma 95% | EKVX NSCLC 101% | SN12C renal 87.5% | UO-31 renal 90.1% | TK-10 renal 105% | ACHN renal 107% | CAKI-1 renal 101% | A498 renal 76.7% | CCRF-CEM leukemia 96.7% | MOLT-4 leukemia 99.2%

CN(C)c1ccc(/C=C(\C#N)c2cc3ccccc3[nH]2)cc1
inactive: SK-MEL-2 melanoma 27.3% | EKVX NSCLC 42.2% | SN12C renal 29% | UO-31 renal 37.8% | TK-10 renal 49.2% | ACHN renal 46.2% | CAKI-1 renal 31.5% | A498 renal 14.4% | MOLT-4 leukemia 38.4%
active: CCRF-CEM leukemia 9.57%

CCn1cc(CNc2ccc(C(=O)Nc3cc4cc(OC)c(OC)cc4c(C)n3)cc2)cn1
inactive: SK-MEL-2 melanoma 38.7% | EKVX NSCLC 60.5% | SN12C renal 79.3% | UO-31 renal 19.8% | TK-10 renal 52.7% | ACHN renal 60.8% | CAKI-1 renal 69% | A498 renal 73.8% | CCRF-CEM leukemia 17.5% | MOLT-4 leukemia 35.2%

COc1ccc(C(=S)N2CCN(c3ccc(Cl)cc3)CC2)cc1
inactive: SK-MEL-2 melanoma 97.7% | EKVX NSCLC 130% | SN12C renal 85.4% | UO-31 renal 81.9% | TK-10 renal 101% | ACHN renal 94.8% | CAKI-1 renal 105% | A498 renal 107% | CCRF-CEM leukemia 90.3% | MOLT-4 leukemia 76.8%

Cc1cc(Nc2ccc(C(=O)N3CCCC3)cc2)nc(NCCCNc2ccnc3cc(Cl)ccc23)n1
inactive: SK-MEL-2 melanoma 99.5% | EKVX NSCLC 101% | SN12C renal 85% | UO-31 renal 86.7% | TK-10 renal 106% | ACHN renal 99% | CAKI-1 renal 99.1% | A498 renal 95.2% | CCRF-CEM leukemia 65.3% | MOLT-4 leukemia 36.9%

O=C1Nc2c(C(=O)O)cccc2/C1=N/c1n[nH]c(=S)s1
inactive: SK-MEL-2 melanoma 98.8% | EKVX NSCLC 77.6% | SN12C renal 93.4% | UO-31 renal 69.9% | TK-10 renal 117% | ACHN renal 78% | CAKI-1 renal 52% | A498 renal 115% | CCRF-CEM leukemia 88.7% | MOLT-4 leukemia 90%

O=S(=O)(Nc1cc(Sc2cccc3cccnc23)c(O)c2ccccc12)c1ccccc1
active: CCRF-CEM leukemia 4.22% | MOLT-4 leukemia -7.99%
inactive: SK-MEL-2 melanoma 13.4% | EKVX NSCLC 36.4% | SN12C renal 29.6% | UO-31 renal 23.7% | TK-10 renal 23.4% | ACHN renal 16.9% | CAKI-1 renal 25.9% | A498 renal 70.4%

Cc1ccc(S(=O)(=O)Oc2ccc3sc4cccc(NCCN(C)C)c4c(=O)c3c2)cc1
active: SK-MEL-2 melanoma -71.2% | EKVX NSCLC -84% | SN12C renal -77.2% | UO-31 renal -95.5% | TK-10 renal -83.2% | ACHN renal -95.9% | CAKI-1 renal -97.8% | A498 renal -96% | CCRF-CEM leukemia -45.8% | MOLT-4 leukemia -32.7%

CN(C)c1ccc(-c2nc(-c3ccccc3)c(-c3ccccc3)[nH]2)cc1
inactive: SK-MEL-2 melanoma 83.9% | EKVX NSCLC 61.1% | SN12C renal 92.9% | UO-31 renal 84.8% | TK-10 renal 99.6% | ACHN renal 94% | CAKI-1 renal 84.6% | A498 renal 82.4% | CCRF-CEM leukemia 90% | MOLT-4 leukemia 83.4%

COc1ccc(-c2ccc(-c3ccc(C(=N)N)nc3)s2)cc1Cl
inactive: SK-MEL-2 melanoma 102% | EKVX NSCLC 56.4% | TK-10 renal 94.5% | A498 renal 88.2%
active: SN12C renal -81.7% | UO-31 renal -94.8% | ACHN renal -96.2% | CAKI-1 renal -90.2% | CCRF-CEM leukemia -49% | MOLT-4 leukemia -49.3%
